The values that follow come from PubChem BioAssay AID651598 (Sanford-Burnham Center for Chemical Genomics, 2012).

Several values for one entry are separate records, joined by “and”; a condition that tells them apart may be missing. Equal entries are not always repeated.

In this assay the target is C-X-C chemokine receptor type 6 (Homo sapiens) (UniProt O00574). Description: APJ beta-arrestin recruitment blockade alongside CXCR6 – cell-based, DiscoveRx, panel, CHO-K1, counter-screen for CXCR6 antagonist project, SAR follow-up (AID 651598). The following applies: CHO-K1 PathHunter beta-arrestin luminescence, antagonist mode; run 4, at 80 µM (top of the series). (Recruitment of arrestin is a read-out of receptor activation apart from second messengers.)
C-X-C chemokine receptor type 6 (Homo sapiens), sequence (O00574 whole entry, looked up): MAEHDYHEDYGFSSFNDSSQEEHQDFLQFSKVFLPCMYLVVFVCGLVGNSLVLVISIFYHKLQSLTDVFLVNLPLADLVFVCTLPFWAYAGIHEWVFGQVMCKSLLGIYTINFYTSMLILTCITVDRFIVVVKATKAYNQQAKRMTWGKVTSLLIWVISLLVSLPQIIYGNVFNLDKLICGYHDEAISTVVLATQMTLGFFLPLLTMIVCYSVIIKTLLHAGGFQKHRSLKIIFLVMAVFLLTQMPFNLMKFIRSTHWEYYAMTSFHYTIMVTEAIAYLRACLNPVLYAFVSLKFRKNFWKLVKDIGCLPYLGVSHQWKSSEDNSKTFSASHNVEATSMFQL
For `COc1cc(C(=O)NC2CC3CCCC(C2)N3CC(=O)Nc2ccccc2)cc(OC)c1OC` (stereo not drawn), the inhibition is 88.8% and 51.2% and 29%. Regarding `COc1cc(C(=O)NC2CCN(CC(=O)Nc3ccccc3)CC2)cc(OC)c1OC`, the inhibition was found to be 29.6%. For `COc1cc(C(=O)NC2CC3CCC(C2)N3CC(=O)Nc2ccccc2)cc(OC)c1OC` (stereo not drawn), the inhibition is 45.8% and 2.45%.

One may read the inhibition as the percentage by which the read-out fell short of the control. A high value points to a strong effect.
